Reference: PubChem BioAssay (NCI)
Several values for one entry are separate records, joined by “and”; a condition that tells them apart may be missing. Identical values can stand only once. This is part of a sample that, as a whole, favours compounds with a hit. Of some 83,000 tested, about 20% had one in any assay.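 Negative percent growth values reflect cell death: -40 means 40% of the cells present at the start died, and -100 means all died.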 The source holds several records for some structures; these can differ, active in one and inactive in another. Activity calls are given as the source filed them. The calls were made as follows: active = growth percent below 10; inactive = the rest.

Test system: MDA-MB-468 breast
Experiment: NCI-60 one-dose screen, 48 h (100 = growth as untreated, 0 = no growth, -100 = all killed)
Conditions: 10 µM unless noted

`COc1ccc(-c2ncnc3c2ncn3C/C=C/CCl)cc1` was tested, and the growth was -3.89% (active) and 61.5% (inactive).
In the case of `COc1ccc2c(c1)c(-c1nn3cc(-c4ccncc4)nc3s1)cn2C`, the growth is reported as 79.3% (inactive).
With `O=C(CCCCCCNC(=O)C(O)(O)C(F)(F)F)Nc1ncc(-c2ccccc2)s1` the growth was -25% (active).
For `CC/C=C\C/C=C\C[C@H]1C/C=C2/C(=O)C=C[C@@H]2C/C=C\CCC(=O)O1`, the growth was -8.25% (active).
`Fc1ccc(Nc2ncnc3ccc(-c4cn[nH]c4)cc23)cc1Cl` was tested, and the growth was -21.9% (active).
`OC(CNC1CCCCC1)Cn1c2ccc(I)cc2c2cc(I)ccc21` (stereo unspecified) was tested, and the growth was 67.4% (inactive).
In the case of `O=C(C(=O)N1CCOCC1)c1ccc(O[C@H]2O[C@H](CO)[C@@H](O)[C@H](O)[C@@H]2O)cc1`, the growth is reported as 97.5% (inactive).
`O=C1c2c(c3c4cc(F)ccc4oc3c3[nH]c4ccccc4c23)C(=O)N1O` was tested, and the growth was -5.83% (active).
For `O=C1/C=C/[C@@H](O)[C@@H]2C[C@@H](O)C[C@H]2/C=C/CCC[C@@H](O)CCO1`, the growth was -17% (active).
In the case of `COC(=O)[C@]12CC[C@@H](C)[C@H](C)[C@@H]1C1=CC[C@@H]3[C@@]4(C)C[C@@H](O)[C@H](O)[C@@](C)(CO)C4=CC[C@@]3(C)[C@]1(C)CC2`, the growth is reported as -66.4% (active).
`C=C1C(=O)O[C@@H]2[C@H]3[C@H](COC(C)=O)[C@@H](OC(C)=O)C[C@H]3C(=C)[C@@H](O)C[C@@H]12` was tested, and the growth was 77% (inactive).
`CCc1ccc(OC(=O)CCl)cc1` was tested, and the growth was 116% (inactive).
With `O=C(CO[N+](=O)[O-])Nc1ccc(C(=O)/C=C/c2ccc(Cl)cc2)cc1` the growth was 48.7% (inactive).
For `CCN1CCN(C(=S)SCC(=O)Nc2nc3ccc(OC)cc3s2)CC1`, the growth was 97.7% (inactive).
For `COc1cccc2c1c1nc3cc(C)c(C)cc3nc1n2CCN(C)C`, the growth was -8.02% (active).
For `Cc1c(C(=O)OCCO)cc(-c2ccc(Cl)cc2)n1-c1ccc(Cl)cc1Cl`, the growth was 56.5% (inactive).
In the case of `CC(C)(C)c1ccc(O)c(C2CCCCC2)c1`, the growth is reported as 111% (inactive).
With `CN(C)c1ccc(C(Cc2ccc3ccccc3n2)Cc2ccc3ccccc3n2)cc1` the growth was 32.6% (inactive) and 77% (inactive).
For `COc1cc(OC)c2sc(-c3ccc(-n4cncc4-c4ccc(OC)c(OC)c4)cc3)nc2c1`, the growth was 31% (inactive).
With `Cc1cc(C)c2c(c1)N(C)c1ncnc(-n3cnc4cc(C)ccc43)c1CC2C` (stereo unspecified) the growth was 6.16% (active).
With `CCOP(=O)(OCC)OC[C@]12CCC(C)(C)C[C@H]1C1=CC[C@@H]3[C@@]4(C)CC[C@H](OP(=O)(OCC)OCC)C(C)(C)[C@@H]4CC[C@@]3(C)[C@]1(C)CC2` the growth was 40.9% (inactive).
`COc1ccc(C2(Cl)c3ccccc3N(c3ccccc3)c3ccccc32)cc1` was tested, and the growth was -32.7% (active).
`CC(=O)Nc1cc(N2CCOCC2)c2nc(NC(=O)c3[nH]c(C)c(Cl)c3Cl)sc2c1` was tested, and the growth was 47.7% (inactive).
With `Nc1nc(N)c(-c2ccc(Cl)c(Cl)c2)c(CBr)n1` the growth was 84% (inactive).
For `COc1ccc(-c2cc(-c3ccccc3)nc(SCCCC(=O)NO)n2)cc1`, the growth was -50.5% (active).
`O=C(O)c1ccccc1Cc1ccc(F)c2ccccc12` was tested, and the growth was 110% (inactive) and 102% (inactive).
In the case of `CO[C@H]1CC[C@@]2(C)C(=CC[C@H]3[C@@H]4C[C@H](O)C[C@@]4(C)CC[C@@H]32)C1`, the growth is reported as -12.8% (active).
`CNCc1cccc2c1OCCOCCN(C)C(=O)CN(C)S(=O)(=O)c1ccc(cc1)-c1cnc(N)c(n1)C(=O)N2` was tested, and the growth was -49.3% (active).
For `Cc1cc(C)nc(NC(N)=NCCc2ccccc2)n1`, the growth was -3.56% (active).
For `CCCCCc1nc2c(c3c1CCCC3)CCCC2`, the growth was 75.5% (inactive).
For `O=S(=O)(Nc1ccc(F)cc1)c1ccc(-c2cnc(C3CC3)o2)cc1`, the growth was 4.54% (active).
In the case of `CCOC(=O)c1ccc(Nc2sc(C(=O)c3cccc([N+](=O)[O-])c3)c(N)c2C#N)cc1`, the growth is reported as 4.24% (active).
For `CCOC(=O)N1CCC(N=C2CSc3nnc(-c4cc(C(F)(F)F)cc(C(F)(F)F)c4)n3N2)CC1`, the growth was 2.22% (active).
With `O=C(Nc1cccc(-n2cc(-c3ccncc3)c(-c3cc(O)cc(Cl)c3)n2)c1)c1cc(C(F)(F)F)cc(C(F)(F)F)c1` the growth was 31.2% (inactive).
`O=S(=O)(CCN1CCOCC1)Nc1cncc(-c2ccc3ncnc(Nc4ccc(F)c(Cl)c4)c3c2)c1` was tested, and the growth was -23.1% (active).
In the case of `C[C@H]1[C@H](C)CC[C@]2(C(=O)NCCNCCN)CC[C@]3(C)C(=CC[C@@H]4[C@@]5(C)CCC(=O)C(C)(C)[C@@H]5CC[C@]43C)[C@H]12`, the growth is reported as 34% (inactive).
